IL2 activator = activates IL-2 in a cell-based reporter assay. IL-2 activation reporter assay, cell-based qHTS; stimulated with anti-CD3/CD4/CD28 beads; in transgenic mouse T cells. activation, % (series mostly up to about 46 µM). 360,000 compounds, 0.065% hits; in the data active = activation above about 50%; inconclusive = mostly about 30% to 49%; note: 0% is about no effect
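First, unstimulated transgenic mouse T cells were exposed to compound for 60 min. Next, anti-CD3/anti-CD4-coated beads with anti-CD28 were added. Finally, after 18 h at 37 degrees C, EGFP and DsRed were imaged.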
Nrf2 block = inhibitors of Nrf2 signaling; A549 ARE-Fluc reporter, luciferase luminescence, 18-24 h; Potency, µM (series often up to 46 µM), for inactives: top-dose activity change, negative = inhibition, hits mostly inhibitors; 360,000 compounds, 2.1% hits; note: potency is the fitted concentration of half-maximal effect; % is set by controls: 0 for no effect and ±100 for the full control effect; nearly all actives have a fitted effect of over 60% in size
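A549 ARE_Fluc cells (5000/well, 5% FBS OPTI-MEM) pre-incubated 2 h, then treated with compounds 18-24 h at 37C/5% CO2 in concentration-response. CellTiter-Fluor viability read first; BugLite luciferase luminescence after 15 min at room temperature gives Nrf2 activity.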
p53 reactivation = restores transcriptional activity of mutant p53 | H1299 p53-A138V BP100-luciferase reporter, luminescence, 24 h | Potency, µM (titrated, usually from 92.2 µM), for inactives: top-dose activity change, positive = activation, actives largely listed as activators | 320,000 compounds, 0.063% hits; note: potency is the fitted concentration of half-maximal effect; % of control where 0% means no effect; nearly all actives have a fitted effect of over 45% in size
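H1299 (p53-null), stable ts p53-A138V + BP100-Luc; 1000 cells/well, Opti-MEM/10% FBS; cpd 4 pt, 1:5; 24 h, 37 deg C, 5% CO2; detection reagent 10 min RT; luminescence.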
BRCA1 expr act = BRCA1 expression activation | Potency, µM (series often up to 46.1 µM), inactives show at the highest dose activation, hits mostly activators | 380,000 compounds, 1.1% hits | AID 624202 | MCF7-BRCA1-FFLuc reporter, luminescence, 48 h; response scale: scaled: vehicle 0%, 10 µM genistein 100%; note: potency is the fitted concentration of half-maximal effect; nearly all actives have a fitted effect of over 80% in size
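Activators of BRCA1 expression were detected as increased firefly luciferase luminescence in engineered MCF7 cells after 48 h compound incubation. Signals were scaled to genistein 10 microM as full activation.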
A549 tox = kills or reduces viability of A549 cells in Nrf2 counter-screen | A549 ARE-Fluc cells, CellTiter-Fluor viability, 18-24 h | Potency, µM (doses to about 46 µM), inactives show top-dose activity change, negative = cytotoxicity, actives largely listed as inhibitors | 390,000 compounds, 0.16% hits | AID 504648; note: potency is the fitted concentration of half-maximal effect; % is set by controls: 0 for no effect and ±100 for the full control effect
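A549 ARE_Fluc cells in 5% FBS OPTI-MEM were exposed to compounds in concentration-response for 18-24 h at 37 deg C. Viability was read by CellTiter-Fluor fluorescence (Ex 405/Em 525) after 30 min, before the luciferase read.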
Nrf2 activator = activates Nrf2 signaling | AREc32 ARE-luciferase reporter (MCF7-derived line), luminescence, 24 h | Potency, µM (titrated, usually from 46.1 µM), without a hit: at the top dose activation, most hits filed as activators | 410,000 compounds, 0.31% hits; note: potency is the fitted concentration of half-maximal effect; % of control where 0% means no effect; nearly all actives have a fitted effect of over 65% in size
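Luminescent ARE reporter assay in AREc32_Fluc cells: overnight plating at 37 deg C, 24 hr compound incubation, Steady-Glo added, 30 min RT before reading.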
* hit, by the source's call; u = inconclusive; x = no result shown; ! = not confirmed by another sample. A selection: hits, their analogues and other compounds. The true share with any hit is near 3.2%. Unless noted, calls come from the whole dose curve; as a rule, active = well fitted curve in the direction sought with a large enough effect; inconclusive = small, poorly fitted or top-dose-only effect, or another doubt; inactive = no such curve, though single readings can be large; an effect the other way counts as inactive or inconclusive.

SMILES	IL2 activator	Nrf2 block	p53 reactivation	BRCA1 expr act	A549 tox	Nrf2 activator
O=c1c(-c2ccc(O)cc2)coc2cc(OC3OC(CO)C(O)C(O)C3O)ccc12 (stereo unspecified)	-1	8%	u	6.3µM*	-2%	0%
COC(=O)c1c(NC(NC(C)=O)C(Cl)(Cl)Cl)sc2c1CCCC2 (stereo unspecified)	3	21µM*	19%	-38%	1%	7%
CCN(CC)S(=O)(=O)c1ccc(/C=C/C(=O)Nc2ccc(F)cc2F)cc1	-4	u	u	-4%	-3%	3%
CCN(CC)C(=S)SCC(=O)c1ccc(F)cc1	0	u	16%	3.2µM*	-6%	4%
O=C(c1cccc(S(=O)(=O)N2CCCC2)c1)c1cccc(S(=O)(=O)N2CCCC2)c1	-1	8.2µM*	-1%	-17%	-15%	0%
Cc1ccc(-c2nn3c(C)nnc3c3ccccc23)cc1S(=O)(=O)NC(C)(C)CO	1	12µM*	-8%	-81%	u	u
Oc1ccc(Br)cc1C=Nc1cccn2cc(-c3ccccc3)nc12	3	-6%	u	6.3µM*	-6%	5%
N#Cc1ccccc1S(=O)(=O)N1CCN(S(=O)(=O)c2ccc3c(c2)OCCO3)CC1	x	18%	x	x	8%	x
Cc1cccc(NS(=O)(=O)c2ccc(C)c(C(=O)NC3CCN(Cc4ccccc4)CC3)c2)c1	0	8.2µM*	x	-28%	7%	7%
Cc1ccc(-c2cc(NC(=O)C(C)Oc3ccc(C)c(C)c3)on2)cc1 (stereo unspecified)	x	4%	x	x	13%	5%
CCNc1oc(COc2cccc(C)c2)nc1C#N	0	u	u	11µM*	6%	9%
O=C(N[C@@H]1CCC(=O)N(CC[C@H](Sc2ccc(Br)cc2)c2ccccc2)CC1)OCc1ccccc1	-4	u	u	-43%	-5%	0%
CCCNC(=S)Nc1ccc(F)cc1F	1	12µM*	0%	-5%	1%	0%
Nc1nc(Cl)cc(NCCc2ccc(O)cc2)n1	1	12%	-1%	1%	2%	6%
CCOc1ccccc1NC(=O)Cn1nc(N2CCN(c3ccccc3)CC2)ccc1=O	x	u	x	x	5%	4%
CN(Cc1ccccc1)c1nc(-c2ccc([N+](=O)[O-])cc2)nc2ccccc12	1	u	4%	-16%	-6%	0%
O=C1c2ccccc2C(=O)N1CCCCN(C(=O)c1cc([N+](=O)[O-])cc([N+](=O)[O-])c1)c1ccc(Cl)cc1	0	23µM*	-2%	-4%	-12%	0%
Cn1c2ccccc2c(=O)c2cc(C#Cc3ccccn3)ccc21	0	u	25%	u	-5%	u
CCOC(=O)c1cnn(-c2ccc(C)cc2)c1N	3	2%	15%	11µM*	-6%	0%
O=C(/C=C\Nc1cccc(F)c1)c1cccs1	-2	u	u	74%	-6%	4µM*
Cc1cc(C(=O)N2CCCC(C(=O)c3cccc(C(F)(F)F)c3)C2)n[nH]1 (stereo unspecified)	-2	18µM*	14%	4%	-16%	0%
Cc1cccc(N(C)C(=O)Cn2c(=O)oc3cc(S(=O)(=O)N4CCCCC4)ccc32)c1	x	-20%	x	3%	2%	0%
O=C(Cc1ccc([N+](=O)[O-])cc1)OCc1ccc([N+](=O)[O-])cc1	0	-10%	2%	3%	0%	0%
COc1ccc(CC2(CO)CCN(CC3=Cc4cc(Cl)ccc4OC3)CC2)cc1	-1	13µM*	-1%	-83%	-23%	2%
COc1ccccc1Nc1nc2nonc2[nH]c1=O	-3	0%	1%	-26%	-4%	5%
SMILES	IL2 activator	Nrf2 block	p53 reactivation	BRCA1 expr act	A549 tox	Nrf2 activator
Cc1ccccc1-n1c(C)cc(/C=C(\C#N)C(=O)NCC2CCCO2)c1C (stereo unspecified)	0	u	u	14µM*	10%	2%
O=C(c1cc(-c2ccc(Cl)cc2)on1)N1CCCC1	0	u	u	u	-1%	0%
CCOc1ccc(CNCc2cccnc2)cc1	-3	-5%	8%	-13%	13%	-1%
CCS(=O)(=O)c1ncc(Cl)c(C(=O)N(Cc2ccccc2)c2ccc(OC)cc2)n1	x	23µM*	x	x	u	u
COc1ccc(OC)c(NC(=O)Cc2c(C)n(C(=O)c3ccc(Cl)cc3)c3ccc(OC)cc23)c1	x	23µM*	x	x	-12%	-1%
O=C(NCCO)c1ccc2c3n(nc2c1)-c1ccc(Cl)cc1CO3	0	12%	17%	3.2µM*	-2%	4%
Oc1ccc(/C=C/c2nc(-c3ccccc3O)n(-c3ccccc3)n2)cc1	-4	7.3µM*	-2%	2%	u	4%
Cc1ccc(C)c(S(=O)(=O)c2nnn3c2nc(NCc2ccc4c(c2)OCO4)c2sccc23)c1	x	u	x	x	-8%	1%
COc1ccc(OC)c2sc(NC(=O)CCS(=O)(=O)c3ccccc3)nc12	-5	u	x	-31%	-9%	5µM*
Cc1cc(C)cc(Oc2coc3cc(O)ccc3c2=O)c1	0	u	x	4%	-3%	0%
O=C(Nc1cccc2nsnc12)c1cccs1	2	u	u	7.1µM*!	-11%	7.9µM*
COc1ccc(CNC(=O)Cn2c(=O)nc(-c3ccccc3F)c3cc(Cl)ccc32)cc1OC	x	x	x	x	16µM*	0%
CSc1ccccc1OCc1cc(C(=O)N(C)C(C)c2ccccn2)no1 (stereo unspecified)	-2	9%	-10%	-2%	-1%	0%
CCC(C(=O)Nc1ccccc1F)n1nc(C)c2c(C)n(-c3ccccc3)nc2c1=O (stereo unspecified)	-3	-12%	0%	-17%	0%	0%
N#Cc1cccc(S(=O)(=O)N2CCN(S(=O)(=O)c3ccc4c(c3)OCCO4)CC2)c1	x	3%	x	2%	4%	x
COC(=O)c1sccc1S(=O)(=O)N(CC(=O)NCc1ccccc1)c1ccc(C)c(C)c1	x	-2%	x	x	-10%	0%
O=C(NCc1ccco1)C1CCN(C(=O)N2CCOc3ccc(Cl)cc32)CC1	x	17%	x	x	4%	0%
O=C(COc1ccccc1-c1nc(-c2ccccc2)no1)Nc1cccc([N+](=O)[O-])c1	x	u	x	x	-9%	1%
O=C1CC(c2ccc3c(c2)OCCO3)Oc2ccccc21 (stereo unspecified)	0	12%	u	11µM*	1%	3%
